Assay results published in publication PMC12864922, “TDP-43 directly inhibits mRNA accumulation in neurites through modulation of mRNA stability”.
Over roughly 9,900 sequences, “r (bound/input frequency ratio)” has its median near 0.7; the highest 2% begin near 6.5. The sample holds the highest values, similar sequences and a random draw of the others, so the mix is not that of the screen.

B1: ENSMUSG00000061578.1085|Ksr2|91:95 (ssRNA)
RNA: GGGAGUUCUACAGUCCGACGAUCGCUUCGAUAUCCGCAUGCUAGAUUCUAUCCAGUGGCCAGCAAUACCCAAAAGCAGCCAACCAUGAAAAUAGAGGUUUGUAAUGUACAGAAGGCUGGGGGAGCUUUCAGGGCACACGCCAGUUAUGUACAGAUGUGAAGCUGAGGUCUGAAGGAAAUGGAGGAAGUAGGAAGAUCAGACUGGUUGAAUUAGAAGUCUGUCACUCUAGGUGCUAAGUGACCUUGGACCCAGUCAGUUCUUGGAUUUCUGUUGUAGCCCAGGCUAGCCUCGAACCCUUGAUCCCUCUUGCGGUCGCACUAGUGUGGAAUUCUCGGGUGUCAAGG
B2: ENSMUSG00000058297.28|Spock2|83:87;91:104;113:124;138:144;153:162;168:193 (ssRNA)
RNA: GGGAGUUCUACAGUCCGACGAUCGCUUCGAUAUCCGCAUGCUACCUGGACAACAGCAGGCAACUUAGCAAAUGGAUCCGGAAGUCAGUGCGGAGGACCCUGGCUCCAGUGGGGGAGGACUGGGGACACACGCUACACACAUACACACAUAUGAGAACACACACAUACAUGUGAGAUGUGACACACACAUGUGAGAACACACAUACUGAGAACACACACACACACACACACACACACAUGUGAGUCACCCAAAGGUCCCUAUGUUAUUGAUUUUCAAAUGCACACUUUCACACACAAGGAUACACUCUUGCGGUCGCACUAGUGUGGAAUUCUCGGGUGUCAAGG
B3: ENSMUSG00000058297.29|Spock2 (ssRNA)
RNA: GGGAGUUCUACAGUCCGACGAUCGCUUCGAUAUCCGCAUGCUACAACAGCAGGCAACUUAGCAAAUGGAUCCGGAAGUCAGUGCGGAGGACCCUGGCUCCAGUGGGGGAGGACUGGGGAGUGUGGCUUGUGUGUAUGUGUGAUAUGAGAUGUGUGUGUAUGAUGUGAGAUGUGAGUGUGUGAUGUGAGAUGUGUGUAUGUGAGAUGUGUGUGUGUGUGUGUGUGUGUGUGAUGUGAGUCACCCAAAGGUCCCUAUGUUAUUGAUUUUCAAAUGCACACUUUCACACACAAGGAUACACUAACACUCUUGCGGUCGCACUAGUGUGGAAUUCUCGGGUGUCAAGG
B4: ENSMUSG00000058297.28|Spock2 (ssRNA)
RNA: GGGAGUUCUACAGUCCGACGAUCGCUUCGAUAUCCGCAUGCUACCUGGACAACAGCAGGCAACUUAGCAAAUGGAUCCGGAAGUCAGUGCGGAGGACCCUGGCUCCAGUGGGGGAGGACUGGGGAGUGUGGCUUGUGUGUAUGUGUGAUAUGAGAUGUGUGUGUAUGAUGUGAGAUGUGAGUGUGUGAUGUGAGAUGUGUGUAUGUGAGAUGUGUGUGUGUGUGUGUGUGUGUGUGAUGUGAGUCACCCAAAGGUCCCUAUGUUAUUGAUUUUCAAAUGCACACUUUCACACACAAGGAUACACUCUUGCGGUCGCACUAGUGUGGAAUUCUCGGGUGUCAAGG
B5: ENSMUSG00000058297.27|Spock2 (ssRNA)
RNA: GGGAGUUCUACAGUCCGACGAUCGCUUCGAUAUCCGCAUGCUAAAGAGACCUGGACAACAGCAGGCAACUUAGCAAAUGGAUCCGGAAGUCAGUGCGGAGGACCCUGGCUCCAGUGGGGGAGGACUGGGGAGUGUGGCUUGUGUGUAUGUGUGAUAUGAGAUGUGUGUGUAUGAUGUGAGAUGUGAGUGUGUGAUGUGAGAUGUGUGUAUGUGAGAUGUGUGUGUGUGUGUGUGUGUGUGUGAUGUGAGUCACCCAAAGGUCCCUAUGUUAUUGAUUUUCAAAUGCACACUUUCACACACAAGCUCUUGCGGUCGCACUAGUGUGGAAUUCUCGGGUGUCAAGG
B6: ENSMUSG00000031028.414|Tub|94:98;228:232;234:246;252:260 (ssRNA)
RNA: GGGAGUUCUACAGUCCGACGAUCGCUUCGAUAUCCGCAUGCUAUUCUUUUUGGUCCUUGGCUGGGUAGCAAAUUGGUGAGAAGAGCAGCCUAGUCUGUAAGAGUGCAGGGCAGCUGGAACCUUAGGCAGCUCCUCUCAUACCUACCGGCUCCACACCCUAACACUCUCCACCCUCUGCUCCAAACCAGUUCUUCUGCAGAGUGGUGAUGUUAGCUUCCCCAGCUCCUCUCCAAGUCUAGCUUUUUCUGUCCUUCUGGCUCCAAGGUGCUCACACACACACACACACACACUGUCACACACACACUCUUGCGGUCGCACUAGUGUGGAAUUCUCGGGUGUCAAGG
B7: ENSMUSG00000031028.183|Tub (ssRNA)
RNA: GGGAGUUCUACAGUCCGACGAUCGCUUCGAUAUCCGCAUGCUAAGGGCACAUGUCUCUUGGUUACCUCACUGGUUAAUGGCAGAGUUGAGAACCUCAAAUUCUUUUGUUCCUACUGUUGCCCAGAAACUAGACUCUCUGACCUGCUAGGGUCUAUUCUGCAUGUCCUUUCUCUUCCCAGUUCCAGAGAUGAAACCCCUCCGAGUUAAUGUAUAAGGUUGGAAACCUUUCAGUAGGGAAUCAGGCAGUUCCCUGUUGAAAGUUGUCUGAGUUUUUGCACACCAUUCUGAUCUGAUGUGGCCUGUCUCUUGCGGUCGCACUAGUGUGGAAUUCUCGGGUGUCAAGG
B8: ENSMUSG00000028439.343|Fam219a (ssRNA)
RNA: GGGAGUUCUACAGUCCGACGAUCGCUUCGAUAUCCGCAUGCUACCAGUUCGCAUCCCCACCACUCAUCAUCUGGGCCCCAACGCUAGAACUCCCCCCACCGCAUCCCCACUGGGCUCUUUGACUCACCCUUCUAGAACAUGGGUGCCUCCUCUCUUUAGACUGCUGCCUUUGCCUCUGACUUCCUGUGGGAUUGAGAGCCAAGGGCCAGUGCCCUUGUGAGCGCACUAGUUCCGAAGCAGGCAAGGGCAUUAGGUGGUAUAUACAUAGCGGGUAGGGGUAGGAAGCUGGCAGCCUGCAGCUUCCUCUUGCGGUCGCACUAGUGUGGAAUUCUCGGGUGUCAAGG

The binders below were run against TDP-43 (Homo sapiens, UniProt Q13148 1-414) (assay: RNA Bind-n-Seq with designed 260-mer pool; 25 mM Tris-HCl, 150 mM KCl, 3 mM MgCl2, BSA (printed 500 mg/mL), 20 units/mL SUPERase IN; pH not stated; 500 nM RNA pool, 1 h, 4 C; TDP-43 5, 50, 500 nM; high values mean tight binding). Settings: protein: recombinant; tags: SBP (GST cleaved off with PreScission; pGEX-GST-SBP).
Chain of TDP-43 (Q13148 whole entry): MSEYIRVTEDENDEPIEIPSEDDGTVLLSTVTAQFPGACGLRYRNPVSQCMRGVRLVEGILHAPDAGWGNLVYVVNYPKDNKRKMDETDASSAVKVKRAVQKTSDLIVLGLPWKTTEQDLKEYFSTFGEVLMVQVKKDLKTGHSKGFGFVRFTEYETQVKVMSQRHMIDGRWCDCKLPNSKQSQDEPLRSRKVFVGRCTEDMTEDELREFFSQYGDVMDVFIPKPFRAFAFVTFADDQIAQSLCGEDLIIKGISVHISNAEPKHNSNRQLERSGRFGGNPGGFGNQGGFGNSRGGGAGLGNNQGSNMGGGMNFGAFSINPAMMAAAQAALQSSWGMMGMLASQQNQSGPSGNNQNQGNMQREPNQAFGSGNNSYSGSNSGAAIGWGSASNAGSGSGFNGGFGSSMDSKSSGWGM
Method in brief: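 For each oligo, R gives binding as its mapped-read-normalized abundance after pulldown divided by its abundance in input. Bead-captured SBP-tagged TDP-43 (5, 50 or 500 nM) was incubated with 500 nM of an in vitro-transcribed 260-nt 3′ UTR oligo pool for 1 h at 4 °C in 25 mM Tris-HCl, 150 mM KCl, 3 mM MgCl2, BSA and SUPERase IN on streptavidin beads. Washed, biotin-eluted RNA was reverse transcribed, PCR-amplified and sequenced.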

**Q.** With B1 as the binder, how does the binding signal read?
**A.** 0.868 R (bound/input frequency ratio)

**Q.** How did the binding signal turn out when B2 was run?
**A.** 3.52 R (bound/input frequency ratio)

**Q.** With B3 as the binder, how does the binding signal read?
**A.** 6.82 R (bound/input frequency ratio)

**Q.** Which binding signal does the source give for B4 here?
**A.** 6.8 R (bound/input frequency ratio)

**Q.** With B5 as the binder, how does the binding signal read?
**A.** 6.12 R (bound/input frequency ratio)

**Q.** For B6, which binding signal is on record?
**A.** 2.86 R (bound/input frequency ratio)

**Q.** B7 was tested. Which binding signal did it give?
**A.** 0.952 R (bound/input frequency ratio)

**Q.** With B8 as the binder, how does the binding signal read?
**A.** 0.735 R (bound/input frequency ratio)
